Results filed as inconclusive are left out. The source made the active and inactive calls. The call rests on the fitted dose curve; in most records, active means well fitted curve in the direction sought with a large enough effect; inconclusive means small, poorly fitted or top-dose-only effect, or another doubt; inactive means no such curve, though single readings can be large; an effect the other way counts as inactive or inconclusive.

The nature of experiment [1]: Quantitative High-Throughput drug screen in 47 multiple myeloma cell lines against the NCATS MIPE library collection: JIM3_ECACC cell viability assay (AID 1918963; further: nearly all actives have a fitted effect of over 35% in size; further: potency means the concentration at half of the fitted maximal effect). The method, boiled down:
(§1)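 Myeloma cell lines, 500 cells per well, exposed to MIPE 4.0 library compounds for 48 h at 37C, 5% CO2. Viability from ATP by CellTiter-Glo luminescence; normalised to DMSO (100%) and media-only (0%) wells.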

Experiment [2] is described as follows: Quantitative High-Throughput drug screen in 47 multiple myeloma cell lines against the NCATS MIPE library collection: KMS27_JCRB cell viability assay (AID 1918970). Further: nearly all actives have a fitted effect of over 30% in size. Further: potency means the concentration at half of the fitted maximal effect. In short, it runs like this: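 CellTiter-Glo luminescence after 48 h drug exposure at 37 °C; 500 cells/well, 1536-well format, pin-tool compound addition; DMSO = 100%, media-only = 0% viability.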

Experiment [3] can be described thus: Quantitative High-Throughput drug screen in 47 multiple myeloma cell lines against the NCATS MIPE library collection: KMS12BM_JCRB cell viability assay (AID 1918971). Further: nearly all actives have a fitted effect of over 35% in size. Further: potency means the concentration at half of the fitted maximal effect. In short, it runs like this: (§2)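 Relative luminescence from CellTiter-Glo served as the viability signal, referenced to DMSO-treated (100%) and cell-free medium (0%) controls. Treatment lasted 48 hours at 37C with 500 cells per well.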

Experiment [4] in a line: Quantitative High-Throughput drug screen in 47 multiple myeloma cell lines against the NCATS MIPE library collection: KMS12PE_JCRB cell viability assay (AID 1918972). Further: nearly all actives have a fitted effect of over 30% in size. Further: potency means the concentration at half of the fitted maximal effect. The method, boiled down:
as §1

The nature of experiment [5]: Quantitative High-Throughput drug screen in 47 multiple myeloma cell lines against the NCATS MIPE library collection: KMS20_JCRB cell viability assay (AID 1918973). Further: nearly all actives have a fitted effect of over 45% in size. Further: potency means the concentration at half of the fitted maximal effect. The method, boiled down:
as §2

Experiment [6] can be described thus: Quantitative High-Throughput drug screen in 47 multiple myeloma cell lines against the NCATS MIPE library collection: MMM1_PLB cell viability assay (AID 1918976). Further: potency means the concentration at half of the fitted maximal effect; nearly all actives have a fitted effect of over 35% in size. The method, boiled down:
(§3)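 500 cells/well per myeloma line exposed to pinned MIPE 4.0 compounds for 48 h at 37 °C, 5% CO2. Viability read as ATP by CellTiter-Glo luminescence, normalised to DMSO-only (100%) and media-only (0%) wells.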

A short description of experiment [7]: Quantitative High-Throughput drug screen in 47 multiple myeloma cell lines against the NCATS MIPE library collection: Karpas25_ECACC cell viability assay (AID 1918968; further: nearly all actives have a fitted effect of over 35% in size; further: potency means the concentration at half of the fitted maximal effect). The method, boiled down:
as §2

Experiment [8] is described as follows: Quantitative High-Throughput drug screen in 47 multiple myeloma cell lines against the NCATS MIPE library collection: JIM1_ECACC cell viability assay (AID 1918964). In short, it runs like this:
as §2

The nature of experiment [9]: Quantitative High-Throughput drug screen in 47 multiple myeloma cell lines against the NCATS MIPE library collection: INA6_PLB cell viability assay (AID 1918965; further: nearly all actives have a fitted effect of over 55% in size; further: potency means the concentration at half of the fitted maximal effect). In short, it runs like this:
as §1

The nature of experiment [10]: Quantitative High-Throughput drug screen in 47 multiple myeloma cell lines against the NCATS MIPE library collection: KMM1_JCRB cell viability assay (AID 1918960). Further: nearly all actives have a fitted effect of over 30% in size. Further: potency means the concentration at half of the fitted maximal effect. In short, it runs like this: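 ATP readout (CellTiter-Glo), 48 h drug incubation, 37 °C/5% CO2, 500 cells per well; normalisation to DMSO (100%) and media-only (0%) controls.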
The nature of experiment [11]: Quantitative High-Throughput drug screen in 47 multiple myeloma cell lines against the NCATS MIPE library collection: KHM11_PLB cell viability assay (AID 1918962). Further: nearly all actives have a fitted effect of over 35% in size. Further: potency means the concentration at half of the fitted maximal effect. In short, it runs like this: as §1
Experiment [12] can be described thus: Quantitative High-Throughput drug screen in 47 multiple myeloma cell lines against the NCATS MIPE library collection: H1112_PLB cell viability assay (AID 1918967; further: nearly all actives have a fitted effect of over 30% in size; further: potency means the concentration at half of the fitted maximal effect). The method, boiled down:
as §2

A short description of experiment [13]: Quantitative High-Throughput drug screen in 47 multiple myeloma cell lines against the NCATS MIPE library collection: KMS21BM_JCRB cell viability assay (AID 1918974). Further: potency means the concentration at half of the fitted maximal effect. To be noted: ATP luminescence, 48 h; viability: at 45.8 µM (top of the series) unless noted. In short, it runs like this:
as §2

Experiment [14] can be described thus: Quantitative High-Throughput drug screen in 47 multiple myeloma cell lines against the NCATS MIPE library collection: NCIH929_DSMZ cell viability assay (AID 1918978). Further: nearly all actives have a fitted effect of over 35% in size. Further: potency means the concentration at half of the fitted maximal effect. In short, it runs like this: as §3
Experiment [15] is described as follows: Quantitative High-Throughput drug screen in 47 multiple myeloma cell lines against the NCATS MIPE library collection: KMS26_JCRB cell viability assay (AID 1918975). Further: nearly all actives have a fitted effect of over 45% in size. In short, it runs like this:
as §2

Experiment [16] can be described thus: Quantitative High-Throughput drug screen in 47 multiple myeloma cell lines against the NCATS MIPE library collection: JJN3_DSMZ cell viability assay (AID 1918966; further: nearly all actives have a fitted effect of over 50% in size). The method, boiled down:
as §2

The nature of experiment [17]: Quantitative High-Throughput drug screen in 47 multiple myeloma cell lines against the NCATS MIPE library collection: MOLP8_DSMZ cell viability assay (AID 1918977). Further: nearly all actives have a fitted effect of over 45% in size. The method, boiled down:
as §3

Turning to `CC=CC[C@@H](C)C(=O)[C@H]1C(=O)N[C@@H](C(C)C)C(=O)N(C)CC(=O)N(C)[C@@H](CC(C)C)C(=O)N[C@@H](C(C)C)C(=O)N(C)[C@@H](CC(C)C)C(=O)N[C@@H](C)C(=O)N[C@H](C)C(=O)N(C)[C@@H](CC(C)C)C(=O)N(C)[C@@H](CC(C)C)C(=O)N(C)[C@@H](C(C)C)C(=O)N1C`, the Potency in experiment [1] is 23.5 µM (active); in experiment [2], 4.69 µM (active); in experiment [3] it was 23.5 µM (active); in experiment [5], 1.32 µM (active); in [6], 5.26 µM (active). The Potency result in experiment [4] was “inactive”.
For `COc1cc(N2CCC(N3CCN(C)CC3)CC2)ccc1Nc1ncc(Cl)c(Nc2ccccc2S(=O)(=O)C(C)C)n1`, the Potency entry in experiment [7] was “inactive”.
On to `O=c1c(-c2ccc(O)cc2)coc2cc(OC3O[C@H](CO)[C@H](O)[C@H](O)[C@H]3O)cc(O)c12` (stereo partly drawn), for which the Potency was 4.69 µM (active) in experiment [1], 10.5 µM (active) in [9], 3.32 µM (active) in experiment [7] and 18.7 µM (active) in [6]. The Potency entry in experiment [8] and in [2] was “inactive” in each case.
As to `CN(C[C@@H]1COCCO1)S(=O)(=O)Nc1ccc2ccc3ncc(-c4cnn(C)c4)cc3c(=O)c2c1`, the Potency is 1.48 µM (active) in experiment [10]; 743 nM (active) in experiment [11]; 4.18 µM (active) in experiment [9]; 1.66 µM (active) in [12]; 3.32 µM (active) in experiment [7]; 16.6 µM (active) in experiment [3]. Moreover, the Potency is 0.743 µM (active) in experiment [4], 1.18 µM (active) in experiment [5], 5.26 µM (active) in experiment [13] and 7.43 µM (active) in experiment [14].
Consider `CO[C@H]1C=CO[C@@]2(C)Oc3c(C)c(O)c4c(O)c(c5c(c4c3C2=O)NC2(CCN(CC(C)C)CC2)N=5)=NC(=O)C(C)=CC=C[C@H](C)[C@H](O)[C@@H](C)[C@@H](O)[C@@H](C)[C@H](OC(C)=O)[C@H]1C`, for which the Potency entry in [10], in [1], in [8], in experiment [12], in experiment [15] and in [14] was “inactive” in each case. For the same compound, the Potency in [7] is 16.6 µM (active); in experiment [4] it was 11.8 µM (active).
`COc1cccc([C@@H](C)NCCCc2ccccc2Cl)c1`: the Potency result in experiment [11], in experiment [1], in [16], in experiment [15] and in experiment [17] was “inactive” in each case. The Potency in experiment [13] is 16.6 µM (active).
`CN1C[C@H]2c3ccccc3Oc3ccc(Cl)cc3[C@@H]2C1`: the Potency result in experiment [12], in [3], in experiment [5], in [17] and in [14] was “inactive” in each case.
`CC=CCC(C)C(O)C1C(=O)NC(CC)C(=O)N(C)CC(=O)N(C)C(CC(C)C)C(=O)NC(C(C)C)C(=O)N(C)C(CC(C)C)C(=O)NC(C)C(=O)NC(C)C(=O)N(C)C(CC(C)C)C(=O)N(C)C(CC(C)C)C(=O)N(C)C(C(C)C)C(=O)N1C` (stereo not drawn): the Potency entry in [10] is “inactive”.
Regarding `CC(=O)OC1C(C)OC(Oc2c(-c3ccc(O)cc3)oc3cc(O)cc(O)c3c2=O)C(O)C1OC(C)=O` (stereo not drawn), the Potency entry in experiment [11], in experiment [1] and in [12] was “inactive” throughout. In addition, the Potency in [9] is 9.35 µM (active); in [5], 11.8 µM (active); in experiment [6], 2.96 µM (active).
In the case of `CC(C)(C)OC(=O)N[C@H]1CCCCCC=C[C@@H]2C[C@@]2(C(=O)NS(=O)(=O)C2CC2)NC(=O)[C@@H]2C[C@@H](OC(=O)N3Cc4cccc(F)c4C3)CN2C1=O`, the Potency entry in experiment [11], in experiment [1], in experiment [12], in experiment [2], in experiment [3] and in experiment [5] was “inactive” each time. The Potency entry in experiment [15], in experiment [17] and in experiment [14] was “inactive” each time. The Potency in experiment [4] is 13.2 µM (active).
On to `CO[C@H]1C(=O)[C@]2(C)[C@@H](OC)C[C@H]3OC[C@@]3(OC(C)=O)[C@H]2[C@H](OC(=O)c2ccccc2)[C@]2(O)C[C@H](OC(=O)[C@H](O)[C@@H](NC(=O)OC(C)(C)C)c3ccccc3)C(C)=C1C2(C)C`, for which the Potency entry in experiment [10], in experiment [1], in [9], in experiment [12], in [7] and in experiment [3] was “inactive” in each case. Further, the Potency entry in [4], in [5] and in [14] was “inactive” throughout.
